Consider six compounds from PubChem BioAssay (NCATS).

Molecules are shown by their SMILES. Records with an inconclusive call do not appear. Calls of active or inactive are those of the source. Unless noted, calls come from the whole dose curve; as a rule, active = well fitted curve in the direction sought with a large enough effect; inconclusive = small, poorly fitted or top-dose-only effect, or another doubt; inactive = no such curve, though single readings can be large; an effect the other way counts as inactive or inconclusive.

Experiment [1] in a line: AP1 Signaling Pathway (AID 357; active = well fitted curve in either direction with a large enough effect, not every such curve was filed as active; note: % is set by controls: 0 for no effect and ±100 for the full control effect). An outline of the steps: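 AP-1-bla ME-180 cells with beta-lactamase reporter under AP-1 response element, stimulated with EC50 EGF; compounds titrated, 5 hours at 37 degrees Celsius. CCF4 read at 460/530 nm ratio; positive and negative modulators judged by AC50.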
In experiment [2] the target is Cytochrome P450 1A2 (Homo sapiens) (UniProt P05177). Description: p450-cyp1a2 (AID 410; calls by dose curve; note: potency is the fitted concentration of half-maximal effect). The essentials: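 20nM CYP1A2 with 100uM Luciferin-ME (at Km) in 100mM KPO4; compound preincubated 10 min, NADPH regeneration added, 60 min at room temperature. Luciferin quantified by luminescence after detection reagent; normalized to 57 uM furafylline.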
Experiment [3] can be described thus: NFAT Signaling Pathway (AID 444; active = well fitted curve in either direction with a large enough effect, not every such curve was filed as active;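 note: carbachol stimulus at about its EC50 of 1 µM final; % is set by controls: 0 for no effect and ±100 for the full control effect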). As to conditions: Jurkat NFAT-bla M1, carbachol, beta-lactamase ratio, 5 h; at 17.2 µM (top of the series) unless noted. The essentials: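 Jurkat cells carrying an NFAT-driven β-lactamase reporter and co-transfected muscarinic M1 receptor were treated with compound plus carbachol (1 uM final, an EC50 level) for 5 h at 37 °C. CCF4 loading followed for 1 h at RT; 460/530 nm ratio gave %activity.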

The target of experiment [4] is Glucocorticoid receptor (Homo sapiens) (UniProt P04150). Briefly: GR-GFP Redistribution (AID 450;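 active = compounds whose dose series gives a full or clear partial fitted curve of increased nuclear translocation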; note: potency is the fitted concentration of half-maximal effect). As to conditions: U2OS GR-GFP nuclear translocation, laser cytometry, 2 h.
For experiment [5] the target is unchanged. Description: GR-EFC Redistribution (AID 451; calls by dose curve; note: potency is the fitted concentration of half-maximal effect). The settings on record: CHO-K1 GR-EFC translocation, beta-gal luminescence, 2 h. An outline of the steps: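 CHO-K1 cells stably expressing nuclear-localized β-gal enzyme acceptor and GR fused C-terminally to the enzyme donor fragment; ligand-driven nuclear translocation restores β-gal by complementation. Compounds titrated up to 46 uM final, 2 h at 37 °C; luminescence read.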

For experiment [6], the target named is Mitogen-activated protein kinase 10 (Mus musculus) (UniProt Q61831). Description: JNK3 AlphaScreen Assay (AID 530; active = well fitted curve in either direction with a large enough effect, not every such curve was filed as active;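 note: kinase came from lysate of stimulated human HepG2 cells; signal reports phosphorylation of biotinylated GST-cJun 1-79 at Ser73 with 10 µM ATP; % is set by controls: 0 for no effect and ±100 for the full control effect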). The essentials:
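Inhibitors reduce antibody binding to phosphorylated biotin-cJun, lowering AlphaScreen luminescence. Lysates from HepG2 cells pre-activated by IL-1beta plus TNF-alpha supplied JNK3; compounds were titrated.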

Experiment [7] deals with 3',5'-cyclic-AMP phosphodiesterase 4B (Homo sapiens) (UniProt Q07343). Briefly: qHTS Assay for Inhibitors of PDE-IV (AID 607; active = well fitted activation curve with a large enough effect in the main read-out, with a control signal flat, not every such curve was filed as active; note: % of control where 0% means no effect). An outline of the steps: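 Cell-based read-out of cAMP via a modified cyclic nucleotide-gated channel and membrane potential dye (535/590 nm) in HEK293 cells expressing PDE4 endogenously. Compounds tested up to 22.9 uM final; 100 uM RO 20-1724 reference.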
A general note: qHTS replaces the single test concentration by a dilution series.

The nature of experiment [8]: qHTS Assay for Lipid Storage Modulators (AID 1519; calls by dose curve). The settings on record: Drosophila S3 cells, BODIPY lipid droplet/cell ratio, laser cytometry, cells loaded with oleic acid; for activity change, negative = inhibition: at 25.7 µM (top of the series). The essentials:
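Cells seeded at 5,000 per well were treated with compounds over a concentration series and loaded with oleic acid (400 uM, as added). Lipid droplet fluorescence (488 nm excitation, 500-530 nm channel) was read by laser-scanning cytometry and normalized to 20 uM Triacsin C.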

Experiment [9] deals with Ubiquitin carboxyl-terminal hydrolase 1 (Homo sapiens) (UniProt O94782). Description: Inhibitors of USP1/UAF1: Pilot qHTS (AID 504865).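 Note: rhodamine fluorescence freed from ubiquitin-rhodamine substrate followed over time; top concentration of the series differs between compounds; % is set by controls: 0 for no effect and ±100 for the full control effect; nearly all actives have a fitted effect of over 35% in size.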 An outline of the steps:
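Deubiquitinase activity followed as kinetic rhodamine fluorescence release from 150 nM Ub-Rho. 1 nM USP1/UAF1 with compound, after 15 min room-temperature preincubation, in HEPES pH 7.8 buffer containing TCEP, EDTA, BSA and Tween-20.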

Experiment [10] can be described thus: Stat Signaling Pathway (AID 446; active = well fitted curve in either direction with a large enough effect, not every such curve was filed as active;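 note: ME-180 cervical cancer cells given 40 pM IL-6 alongside compound; SIE-controlled beta-lactamase reporter measured as 460/530 nm FRET emission ratio; % is set by controls: 0 for no effect and ±100 for the full control effect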). An outline of the steps: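 Reporter line: ME-180 cervical carcinoma, SIE-beta-lactamase. Treatment: compound with 40 pM IL-6, 5 hrs, 37 C, in low-serum OPTI-MEM with 10 mM HEPES pH 7.3. Detection: 460/530 nm fluorescence.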
In experiment [11] the target is ATP-dependent 6-phosphofructokinase (Trypanosoma brucei brucei) (UniProt O15648). Description: qHTS Assay to Find Inhibitors of T. brucei phosphofructokinase: hit validation (AID 492961). The essentials: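 Percent activity derived from corrected luminescence, normalized between 0x and 1x enzyme controls, then fitted to concentration-response curves. Conditions: 1.25 nM PFK, 0.1 mM ATP, 0.5 mM F6P, 45 min RT.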

The target in experiment [12] is Luciferin 4-monooxygenase (Photinus pyralis) (UniProt P08659). Description: Biochemical firefly luciferase enzyme assay for NPC (AID 624030).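 Note: purified P. pyralis luciferase at 10 nM with luciferin and ATP substrate; 0% = DMSO and -100% = full luciferase inhibition by PTC124 control; nearly all actives have a fitted effect of over 70% in size.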 An outline of the steps:
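Counter-screen for direct inhibition of the luciferase enzyme by approved-drug library compounds, run at 10 nM enzyme in 50 mM Tris acetate (final). Luminescence was read within 5 min of enzyme-buffer addition and normalized to PTC124 versus DMSO (0%).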

Experiment [13] concerns C2A. Description: qHTS profiling for inhibitors of Plasmodium falciparum proliferation (AID 504749).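 For activity, negative = inhibition: 0% = DMSO vehicle and full inhibition = artemisinin control.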 Note: nearly all actives have a fitted effect of over 60% in size. Note: potency is the fitted concentration of half-maximal effect. As to conditions: P. falciparum in erythrocytes, SYBR Green DNA, 72 h; series mostly up to 12.8 µM. The essentials:
(§1)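 Parasite proliferation within erythrocytes, 72 h exposure. Endpoint: SYBR Green I fluorescence after overnight lysis at room temperature. Controls: 0.29 uM artemisinin, DMSO.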

Experiment [14] relates to CP191. The experiment is described as above. As to conditions: P. falciparum in erythrocytes, SYBR Green DNA, 72 h; series mostly up to 12.8 µM. An outline of the steps: as §1
The subject of experiment [15] is CP238. The experiment is described as above. As to conditions: P. falciparum in erythrocytes, SYBR Green DNA, 72 h; series mostly up to 12.8 µM. An outline of the steps: as §1
Experiment [16] concerns CP256. The description is as above. The settings on record: P. falciparum in erythrocytes, SYBR Green DNA, 72 h; series mostly up to 12.8 µM. An outline of the steps: as §1
For experiment [17], the system named is FAB9. Described as above. As to conditions: P. falciparum in erythrocytes, SYBR Green DNA, 72 h; series mostly up to 12.8 µM. An outline of the steps:
as §1

The test system of experiment [18] is JCK. The description is as above. As to conditions: P. falciparum in erythrocytes, SYBR Green DNA, 72 h; series mostly up to 12.8 µM. An outline of the steps:
as §1

In experiment [19] the test system is SC27B. The experiment is described as above. The settings on record: P. falciparum in erythrocytes, SYBR Green DNA, 72 h; series mostly up to 12.8 µM. An outline of the steps: as §1
Assay in experiment [20]: as above
The settings on record: P. falciparum in erythrocytes, SYBR Green DNA, 72 h, at 12.8 µM (top of the series). An outline of the steps: as §1

Setting [21] is: measured here: cell count channel max response.
Where [22] appears, read: measured here: lipid channel max response.

3',5'-cyclic-AMP phosphodiesterase 4B (Homo sapiens), sequence (Q07343 whole entry, looked up): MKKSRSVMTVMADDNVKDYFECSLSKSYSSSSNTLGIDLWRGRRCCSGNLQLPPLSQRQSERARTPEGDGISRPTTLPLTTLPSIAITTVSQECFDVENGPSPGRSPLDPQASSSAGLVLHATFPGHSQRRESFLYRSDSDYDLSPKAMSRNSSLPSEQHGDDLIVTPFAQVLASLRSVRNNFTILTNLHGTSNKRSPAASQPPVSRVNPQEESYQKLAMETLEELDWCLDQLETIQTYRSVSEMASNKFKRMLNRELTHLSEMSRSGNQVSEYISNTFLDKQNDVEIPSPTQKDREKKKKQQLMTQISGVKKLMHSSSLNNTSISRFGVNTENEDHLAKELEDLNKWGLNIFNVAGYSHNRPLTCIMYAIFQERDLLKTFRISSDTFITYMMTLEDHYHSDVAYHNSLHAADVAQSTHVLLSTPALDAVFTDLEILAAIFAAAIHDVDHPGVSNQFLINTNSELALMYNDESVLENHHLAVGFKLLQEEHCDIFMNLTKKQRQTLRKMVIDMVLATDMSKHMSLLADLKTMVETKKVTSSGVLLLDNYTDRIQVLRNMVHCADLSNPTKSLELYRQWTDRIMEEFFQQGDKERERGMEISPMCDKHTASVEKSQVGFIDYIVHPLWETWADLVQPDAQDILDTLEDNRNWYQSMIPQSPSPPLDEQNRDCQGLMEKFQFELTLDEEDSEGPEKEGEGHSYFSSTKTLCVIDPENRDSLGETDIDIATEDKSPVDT
Glucocorticoid receptor (Homo sapiens), sequence (P04150 whole entry, looked up, the tested form may be a part): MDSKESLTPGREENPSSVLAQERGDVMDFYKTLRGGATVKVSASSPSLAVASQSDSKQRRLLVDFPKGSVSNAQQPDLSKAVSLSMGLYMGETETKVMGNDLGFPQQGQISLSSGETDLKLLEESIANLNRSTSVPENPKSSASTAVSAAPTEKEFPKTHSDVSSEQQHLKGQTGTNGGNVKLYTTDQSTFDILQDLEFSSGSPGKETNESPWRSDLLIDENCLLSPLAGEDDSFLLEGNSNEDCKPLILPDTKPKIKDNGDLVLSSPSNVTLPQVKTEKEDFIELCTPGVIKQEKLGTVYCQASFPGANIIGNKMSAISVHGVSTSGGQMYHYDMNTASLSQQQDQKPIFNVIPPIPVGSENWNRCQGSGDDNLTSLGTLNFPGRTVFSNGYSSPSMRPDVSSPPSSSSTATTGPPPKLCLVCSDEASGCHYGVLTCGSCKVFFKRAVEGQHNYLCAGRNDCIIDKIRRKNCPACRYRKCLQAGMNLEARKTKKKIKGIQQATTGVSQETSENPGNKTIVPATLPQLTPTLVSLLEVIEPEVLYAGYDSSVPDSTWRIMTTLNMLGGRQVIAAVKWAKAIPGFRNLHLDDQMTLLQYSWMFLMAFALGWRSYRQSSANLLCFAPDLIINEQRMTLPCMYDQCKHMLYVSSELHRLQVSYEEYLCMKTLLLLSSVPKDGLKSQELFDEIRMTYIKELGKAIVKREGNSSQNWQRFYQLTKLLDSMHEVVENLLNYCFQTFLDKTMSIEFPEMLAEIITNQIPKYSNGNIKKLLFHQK
Ubiquitin carboxyl-terminal hydrolase 1 (Homo sapiens), sequence (O94782 whole entry, looked up): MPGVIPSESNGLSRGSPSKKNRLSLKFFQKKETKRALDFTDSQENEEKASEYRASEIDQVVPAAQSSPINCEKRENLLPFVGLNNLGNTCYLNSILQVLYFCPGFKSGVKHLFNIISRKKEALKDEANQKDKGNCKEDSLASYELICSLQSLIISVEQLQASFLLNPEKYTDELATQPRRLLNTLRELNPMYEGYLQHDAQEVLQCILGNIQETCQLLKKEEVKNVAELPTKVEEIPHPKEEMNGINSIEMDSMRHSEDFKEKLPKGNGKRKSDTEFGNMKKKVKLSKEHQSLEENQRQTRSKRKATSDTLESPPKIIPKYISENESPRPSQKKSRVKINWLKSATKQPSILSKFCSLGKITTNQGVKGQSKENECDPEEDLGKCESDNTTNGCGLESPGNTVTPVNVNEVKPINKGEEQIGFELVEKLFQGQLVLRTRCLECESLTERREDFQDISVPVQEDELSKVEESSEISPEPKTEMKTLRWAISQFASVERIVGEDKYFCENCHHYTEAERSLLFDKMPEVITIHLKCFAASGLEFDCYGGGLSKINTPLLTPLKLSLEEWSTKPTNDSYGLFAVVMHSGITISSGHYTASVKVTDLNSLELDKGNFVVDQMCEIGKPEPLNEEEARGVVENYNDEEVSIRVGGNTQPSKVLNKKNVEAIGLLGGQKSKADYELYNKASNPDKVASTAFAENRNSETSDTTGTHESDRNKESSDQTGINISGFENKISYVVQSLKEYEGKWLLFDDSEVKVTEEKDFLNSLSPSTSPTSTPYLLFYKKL
Cytochrome P450 1A2 (Homo sapiens), sequence (P05177 whole entry, looked up): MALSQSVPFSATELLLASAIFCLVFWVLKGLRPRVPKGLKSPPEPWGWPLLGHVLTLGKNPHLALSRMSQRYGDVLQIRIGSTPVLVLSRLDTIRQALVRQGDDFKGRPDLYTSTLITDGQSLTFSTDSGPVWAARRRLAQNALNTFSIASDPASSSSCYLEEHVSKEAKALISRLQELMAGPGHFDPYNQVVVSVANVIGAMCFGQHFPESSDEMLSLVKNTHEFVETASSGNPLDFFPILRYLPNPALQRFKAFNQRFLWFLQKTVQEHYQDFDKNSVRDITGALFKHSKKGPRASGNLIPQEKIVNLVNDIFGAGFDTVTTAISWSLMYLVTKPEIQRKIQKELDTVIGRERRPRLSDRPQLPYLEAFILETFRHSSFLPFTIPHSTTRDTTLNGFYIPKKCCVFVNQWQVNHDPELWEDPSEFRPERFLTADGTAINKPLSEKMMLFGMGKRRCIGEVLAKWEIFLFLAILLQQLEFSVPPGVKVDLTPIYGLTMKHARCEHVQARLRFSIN
ATP-dependent 6-phosphofructokinase (Trypanosoma brucei brucei), sequence (O15648 whole entry, looked up): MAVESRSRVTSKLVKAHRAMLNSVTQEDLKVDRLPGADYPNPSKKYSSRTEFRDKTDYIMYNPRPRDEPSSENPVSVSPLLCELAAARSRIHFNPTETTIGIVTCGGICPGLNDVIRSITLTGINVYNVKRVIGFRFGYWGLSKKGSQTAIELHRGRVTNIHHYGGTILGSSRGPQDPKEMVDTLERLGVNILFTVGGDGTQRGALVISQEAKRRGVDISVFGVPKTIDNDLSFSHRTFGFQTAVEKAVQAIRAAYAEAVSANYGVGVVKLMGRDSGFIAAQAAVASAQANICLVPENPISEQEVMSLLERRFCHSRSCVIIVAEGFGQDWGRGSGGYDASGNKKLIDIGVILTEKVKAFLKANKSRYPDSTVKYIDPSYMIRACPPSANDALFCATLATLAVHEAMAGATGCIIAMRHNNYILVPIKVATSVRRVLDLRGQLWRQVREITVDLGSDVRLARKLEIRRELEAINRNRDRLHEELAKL
Luciferin 4-monooxygenase (Photinus pyralis), sequence (P08659 whole entry, looked up): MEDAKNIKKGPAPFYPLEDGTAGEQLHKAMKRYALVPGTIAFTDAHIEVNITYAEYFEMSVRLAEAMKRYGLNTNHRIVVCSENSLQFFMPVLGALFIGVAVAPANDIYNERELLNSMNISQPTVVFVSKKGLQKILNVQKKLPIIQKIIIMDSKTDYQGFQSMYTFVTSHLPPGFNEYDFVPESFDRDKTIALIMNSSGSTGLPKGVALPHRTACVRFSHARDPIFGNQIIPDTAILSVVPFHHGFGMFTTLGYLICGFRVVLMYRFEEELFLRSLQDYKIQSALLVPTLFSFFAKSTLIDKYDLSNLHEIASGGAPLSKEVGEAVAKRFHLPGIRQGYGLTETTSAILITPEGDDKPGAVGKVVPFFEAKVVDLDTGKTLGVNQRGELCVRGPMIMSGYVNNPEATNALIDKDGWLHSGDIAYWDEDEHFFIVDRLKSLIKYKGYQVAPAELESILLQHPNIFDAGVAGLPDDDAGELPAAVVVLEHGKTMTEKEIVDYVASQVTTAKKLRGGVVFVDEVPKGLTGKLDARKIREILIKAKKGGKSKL

With `Nc1c2ccccc2nc2c(O)cccc12`, the result in [1] and in [7] was inactive. The results for the Potency in experiment [2], in experiment [4] and in experiment [5] were 6.31 µM (active), > 20.6 µM (inactive) and > 20.6 µM (inactive), respectively. Also, the activity change, negative = inhibition was -1.27% (inactive) in [3] and -0.346% (inactive) in experiment [8]. Further, the Potency result in [6] and in [9] was “inactive” throughout. Also, the max response in experiment [8] (setting [21]) was -4.58%; in [8] (setting [22]), -4.09%.

With `C[C@@H]1C[C@@H]2[C@H]3CCC4=CC(=O)C=C[C@]4(C)[C@]3(F)[C@@H](O)C[C@]2(C)[C@@]1(O)C(=O)CO`, the outcome in [1] and in experiment [7] was inactive. The Potency result in experiment [2] and in experiment [9] was “inactive” each time. Further, the activity change, negative = inhibition was -9.85% (inactive) in experiment [3] and -3.53% (inactive) in experiment [8]. Also, the max response in experiment [8] (setting [21]) is 2.12%; in experiment [8] (setting [22]), -8.18%.

Take `OCCN1CCN(CCC=C2c3ccccc3Sc3ccc(Cl)cc32)CC1`: the outcome in experiment [1], in experiment [10], in [7] and in experiment [11] was inactive. For the same compound, the Potency in [2] is 15.8 µM (active); in experiment [4], > 20.6 µM (inactive); in experiment [5] it was > 20.6 µM (inactive); in experiment [14], 3.98 µM (active); in experiment [16], 3.55 µM (active). The Potency result in experiment [6], in [9], in experiment [12], in [13], in experiment [15] and in experiment [17] was “inactive” each time. The Potency entry in experiment [18] and in experiment [19] was “inactive” in each case. In addition, the activity change, negative = inhibition in experiment [8] was -7.08% (inactive). The max response in experiment [8] (setting [21]) is -13.2%; in experiment [8] (setting [22]) it was -20.1%.

On to `CO[C@H]1[C@@H](OC(N)=O)[C@H](O)[C@@H](Oc2ccc3c(O)c(NC(=O)c4ccc(O)c(CC=C(C)C)c4)c(=O)oc3c2C)OC1(C)C`, for which the compound was called inactive in experiment [1], in experiment [7] and in [11]. For the same compound, the Potency entry in experiment [2], in experiment [6], in [9], in [12], in experiment [13] and in experiment [14] was “inactive” each time. Besides, the Potency entry in [15], in experiment [16], in experiment [17], in [18] and in [19] was “inactive” throughout. The activity change, negative = inhibition is -13.7% (inactive) in experiment [3] and -1.82% (inactive) in [8]. Moreover, the Potency in experiment [4] and in experiment [5] was > 20.6 µM (inactive) throughout. For the same compound, the max response was -8.07% in experiment [8] (setting [21]) and -8.17% in experiment [8] (setting [22]). For the same compound, the activity, negative = inhibition was 4.79% (inactive) in experiment [20] (parasite line A) and -4.42% (inactive) in experiment [20] (parasite line B).

With `C[C@@H]1[C@H]2CC[C@@H]3[C@@H]4CC=C5C[C@@H](N(C)C)CC[C@]5(C)[C@@H]4CC[C@@]32CN1C`, the outcome in experiment [1], in experiment [10] and in experiment [7] was inactive. For the same compound, the Potency result in experiment [2] and in experiment [6] was “inactive” in each case. In addition, the Potency in experiment [4] and in [5] was > 20.6 µM (inactive) each time. For the same compound, the activity change, negative = inhibition in experiment [8] is -1.08% (inactive). Further, the values for the max response in experiment [8] (setting [21]) and in [8] (setting [22]) were -4.62% and -8.59%, respectively.

As for `CN(C)CCO[C@@H](c1ccc(Cl)cc1)c1ccccn1`, the compound was classed as inactive in experiment [1], in experiment [10] and in experiment [7]. Further, the Potency entry in experiment [2], in experiment [6] and in [9] was “inactive” throughout. Also, the Potency in experiment [4] is > 20.6 µM (inactive). Moreover, the activity change, negative = inhibition in [8] is -4.98% (inactive). For the same compound, the max response is -21.7% in experiment [8] (setting [21]) and -26% in experiment [8] (setting [22]).
